Compound activity: PubChem BioAssay, National Center for Advancing Translational Sciences (NCATS)
This is a sample that favours compounds with a hit; in the whole collection about 0.4% have one here.
TRPV1 agonist = activates the human vanilloid receptor TRPV1. Q8NER1. TRPV1-expressing cells, Fluo-8 calcium influx, agonist mode. activation, % at 8.33 µM. actives 0.19% (n = 320,000); in the data active = activation above about 80%; inconclusive = between about 30% and that limit
Target sequence (Q8NER1 whole entry, looked up): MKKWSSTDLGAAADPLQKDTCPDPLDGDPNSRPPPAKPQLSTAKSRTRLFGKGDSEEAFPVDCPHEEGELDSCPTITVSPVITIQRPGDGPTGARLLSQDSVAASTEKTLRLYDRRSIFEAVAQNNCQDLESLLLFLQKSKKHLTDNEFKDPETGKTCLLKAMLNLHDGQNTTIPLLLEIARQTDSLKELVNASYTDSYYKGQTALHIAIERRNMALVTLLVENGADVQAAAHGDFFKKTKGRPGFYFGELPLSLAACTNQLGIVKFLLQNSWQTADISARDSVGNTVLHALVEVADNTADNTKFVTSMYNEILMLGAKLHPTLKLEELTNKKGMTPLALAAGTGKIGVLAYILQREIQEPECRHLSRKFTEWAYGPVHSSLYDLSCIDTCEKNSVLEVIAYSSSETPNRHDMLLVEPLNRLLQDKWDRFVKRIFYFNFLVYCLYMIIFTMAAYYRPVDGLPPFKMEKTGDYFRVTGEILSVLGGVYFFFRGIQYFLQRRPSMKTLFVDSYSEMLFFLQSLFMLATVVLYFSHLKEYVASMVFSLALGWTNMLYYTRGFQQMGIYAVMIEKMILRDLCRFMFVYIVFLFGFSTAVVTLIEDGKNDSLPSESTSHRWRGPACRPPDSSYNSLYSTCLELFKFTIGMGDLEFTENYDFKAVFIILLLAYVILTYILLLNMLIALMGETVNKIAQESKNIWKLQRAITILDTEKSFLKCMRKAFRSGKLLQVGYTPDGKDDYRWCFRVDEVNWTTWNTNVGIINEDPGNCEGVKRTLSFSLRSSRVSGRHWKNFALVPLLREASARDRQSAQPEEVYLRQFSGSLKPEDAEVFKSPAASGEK
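TRPV1-expressing cells were cultured overnight at 35.5C and loaded with Fluo-8 calcium dye for 40 to 90 min at room temperature. After a 10 s baseline, compound was added and calcium influx was read kinetically for 3 min (ex 480/em 520 nm).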
USP1 inh = inhibitors of human USP1/UAF1 deubiquitinase. recombinant USP1/UAF1, Ub-Rhodamine cleavage fluorescence. Potency, µM (top dose mostly 57.1 µM), usual class: inhibitors. actives 0.23% (n = 390,000). AID 743255; active = well fitted inhibition curve with a large enough effect; inconclusive = small, poorly fitted or top-dose-only effect; inactive = no such curve, though single readings can be large or run the other way; note: nearly all actives have a fitted effect of over 60% in size
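High-throughput fluorogenic screen: 1nM USP1/UAF1 complex, Ub-Rho substrate 150nM final, 50mM HEPES pH 7.8 with 0.5mM EDTA, 0.1 mg/ml BSA, 1mM TCEP and 0.01% Tween-20.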
TRPML1 blocker = human mucolipin-1 channel inhibition. Q9GZU1. TRPML1-inducible cells, Ca2+ dye fluorescence, FDSS; stronger effect = lower value; inhibition of EC80 agonist-evoked calcium signal. activity change, negative = inhibition, % (test concentration not listed). actives 0.02% (n = 390,000). AID 624415; in the data active = activity change below about -50%; inconclusive = between about -30% and that limit;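 note: stimulus is agonist 54-4 at its EC80 concentration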
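Calcium fluorescence in TRPML1-DL cells induced overnight with Tet: a 110 s read after compound pin addition, then a 110 s antagonist read after challenge with 54-4 at 4 uM final (EC80).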
TRPML1 ag = human mucolipin-1 channel agonism; Q9GZU1; TRPML1-expressing cells, Ca2+ dye fluorescence, FDSS; activation, % (no concentration beside the values); actives 0.12% (n = 410,000); in the data active = activation above about 50%; inconclusive = mostly about 30% to 49%
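Agonist activity was taken from a 110 s kinetic Ca2+ dye read on the FDSS after pinning compounds onto TRPML1-DL cells. The cells were seeded at 1,500/well with Tet inducer, incubated about 16 h, then dye-loaded at room temperature.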
TRPV1 PAM = enhances activation of the human vanilloid receptor TRPV1; TRPV1-expressing cells, Fluo-8 calcium influx, capsaicin EC20 potentiation; potentiation, % at 8.33 µM; actives 0.02% (n = 320,000); AID 540277; in the data active = potentiation above about 80%; inconclusive = between about 30% and that limit
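Cells expressing TRPV1 were dye-loaded with Fluo-8 and read kinetically: 10 s baseline, 3 min after compound (agonist portion), then 2 min after EC20 capsaicin (allosteric enhancer portion). Calcium-bound dye fluorescence at 480/520 nm.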
Of the large screens only hits and unclear results are named; the others gave an inactive call; ! = not confirmed by another sample.

CC(C)(C)c1ccc(C(=O)c2c[nH]c(C(=O)NCc3cccs3)c2)cc1	none
O=C(NC(NC(=S)N1CCOCC1)C(Cl)(Cl)Cl)c1cccc2ccccc12 (stereo not given)	TRPV1 agonist inconclusive
Cc1ccccc1CSc1nc2nc(C)c(Cc3ccccc3)c(C)n2n1	none (no result: TRPV1 agonist, TRPV1 PAM)
Cc1nc(N2CCOCC2)c2c(C)c(C(=O)Nc3ccccc3C(F)(F)F)sc2n1	TRPV1 agonist 91
CC(=O)N1CCN(c2nc(CC(C)C)c3c(c2C#N)CCC3)CC1	TRPV1 agonist 93
COC(=O)c1c(NC(=O)C(=O)N2CCOCC2)sc2c1CCCC2	TRPV1 agonist 87
CCc1nc(Nc2cccc(OC)c2)c2oc3ccccc3c2n1	TRPV1 agonist 81.4
CCc1ccc(NC(=O)C2(c3ccccc3)CC2(Cl)Cl)cc1 (stereo not given)	TRPML1 ag 54
O=C(Nc1cccc(S(=O)(=O)N2CCCCCC2)c1)c1ccc2ccccc2n1	none
CCOc1ccc(CCNC(=O)CN2C(=O)CCSc3ccccc32)cc1OCC	none
COc1ccc2cc(C(=O)N/N=C/c3sc4ccccc4c3O)ccc2c1	USP1 inh 28µM, TRPML1 ag inconclusive
CNc1cncc(-c2cccc(NS(C)(=O)=O)c2)n1	none (no result: TRPV1 agonist, USP1 inh, TRPML1 blocker, TRPV1 PAM)
CCc1ccc(CCC(=O)Nc2ccc(C)c(C)c2)o1	none
O=C(NCC(=O)N1CCOCC1)c1ccc(Br)cc1	none
Cc1c(CN2CCC(n3nccc3NC(=O)c3cccc(F)c3)CC2)cnn1C	none
COc1ccc(NC2CCCN(C(=O)CCc3ccccc3F)C2)cc1 (stereo not given)	TRPV1 agonist 81
COc1ccc(NC(=O)CN(C)S(=O)(=O)c2ccc3c(c2)c(=O)n(C)c(=O)n3C)cc1	TRPML1 blocker -87!
CC(=O)Nc1ccc(Sc2ncccc2C(=O)Nc2ccc(OC(F)(F)F)cc2)cn1	TRPML1 ag 52
COc1ccc(N2C(=O)c3ccccc3NC23C(=O)N(C)c2ccccc23)cc1 (stereo not given)	none
COc1ccc(C2=CC3=C(Br)C(=O)C(C)(OC(=O)c4cccs4)C(=O)C3=CO2)cc1 (stereo not given)	USP1 inh 35µM (no result: TRPV1 agonist, TRPV1 PAM)
CC(=O)C1=C(O)C(=O)N(CCCn2ccnc2)C1c1ccc(Br)cc1 (stereo not given)	none
CC(C)(C)c1ccc(/C=C/C(=O)Nc2cccnc2)cc1	TRPV1 agonist 101
C[C@H](O)[C@@H]1CN2CCc3c([nH]c4ccccc34)[C@@H]2C[C@@H]1N(C)Cc1cc(Cl)cc(Cl)c1	USP1 inh inconclusive, TRPML1 ag 69 (no result: TRPV1 agonist, TRPV1 PAM)
O=C1c2cccc3c(N4CCCCC4)ccc(c23)C(=O)N1CCO	TRPV1 agonist inconclusive, USP1 inh inconclusive, TRPML1 ag inconclusive
O=C1c2cccc3c(O)ccc(c23)C(=O)N1c1ccc(Cl)cc1	USP1 inh 28µM, TRPML1 ag 104
Cc1nc(N2CCN(c3ccccn3)CC2)c2c(C)c(C(=O)Nc3ccc(F)cc3Cl)sc2n1	TRPML1 ag 97
CC(C)(C)C(=O)NC(=S)NNC(=O)c1sc2ccccc2c1Cl	TRPV1 agonist inconclusive, TRPML1 ag 71.1
C#CCOCCOCCOCCNc1nc(N2CCN(C(=O)[C@H](CCCCN)n3cc(CCCC)nn3)CC2)nc(N2CCN(C(=O)[C@H](Cc3ccc(O)cc3)n3cc(CCO)nn3)CC2)n1	TRPV1 PAM inconclusive
CC1(C)CC(=O)c2cc(C(=O)N3CCN(CCO)CC3)c(=O)n(-c3ccc(Cl)cc3)c2C1	none
NS(=O)(=O)c1cccc(NC(=O)/C=C/c2cccs2)c1	TRPV1 agonist 93.9
Cc1ccc(NC(=O)NCCOCCn2c(=O)oc3ccccc32)cc1C	none (no result: TRPV1 agonist, TRPV1 PAM)
O=C1c2ccccc2C(=O)N1c1ccc(Cl)cc1	none (no result: USP1 inh, TRPML1 blocker, TRPML1 ag)
Nc1c(C(=O)NCC2CCCO2)sc2nc3c(c(-c4ccco4)c12)CC/C3=C\c1ccco1 (stereo not given)	USP1 inh 28µM
COC(=O)CSc1nc2sc3c(c2c(=O)n1-c1ccc(C)cc1)CC(C(C)C)OC3 (stereo not given)	USP1 inh active (no result: TRPV1 agonist, TRPV1 PAM)
Cc1ccc(N2CCN(S(=O)(=O)N3CCCCC3)CC2)cc1C	none
Cc1ccc(C(=O)N[C@H](C(=O)Nc2ccc(F)cc2)C(C)C)cc1	TRPV1 agonist inconclusive
CN1C(=O)/C(=C/c2coc3ccc(O)cc3c2=O)SC1=S	none
C/C(CCc1ccccc1)=N\NC(=O)c1ccccc1	none
CCCCCCc1cc2cc(-c3cn4c(n3)sc3cc(OC)ccc34)c(=O)oc2cc1O	TRPML1 blocker -71 (no result: TRPV1 agonist, TRPV1 PAM)
O=C1c2ccccc2C(=O)N1Cc1ccco1	none
COC(=O)c1c(NC(=O)C(=O)N2CCOCC2)sc2c1CCC2	TRPV1 agonist inconclusive
CCCCNc1nc2ccccc2n1CC(=O)Nc1c(C)cccc1CC	none
N=C1/C(=C/c2coc3ccccc3c2=O)C(=O)N=C2SC(c3ccco3)=NN12	TRPML1 ag 81
COC(=O)c1cc(Br)c(=O)n(-c2ccccc2OC)c1	none
CN(C)C(CNc1ncnc2sc3c(c12)CCCCC3)c1ccco1 (stereo not given)	none
S=C(Nc1ccc(N2CCOCC2)cc1)Nc1ccc2nc(-c3ccco3)c(-c3ccco3)nc2c1	USP1 inh 25.1µM
Cc1nc(-c2ccccc2O)n(S(=O)(=O)N(C)C)n1	none
Cc1ccc(NC2CCCN(C(=O)CN3C(=O)c4ccccc4C3=O)C2)cc1C (stereo not given)	TRPV1 agonist inconclusive
O=C(N/N=C/c1ccccc1)c1n[nH]c2c1CCCC2	TRPV1 agonist 83
c1ccc(-c2cnn3c(-c4ccccc4)c(-c4ccccc4)nc3n2)cc1	TRPV1 agonist inconclusive, USP1 inh 1.41µM, TRPML1 ag 79.0
O=C(Nc1ccccc1C(F)(F)F)c1cc2ncc(CCCl)cn2n1	none
Cc1ccc(NC(=O)C2(c3ccccc3)CC2(Cl)Cl)cc1C (stereo not given)	none
N[C@@H](C(=O)N[C@@H]1C(=O)N2C(C(=O)O)=C(Cl)CS[C@H]12)c1ccccc1	none
CN(C(=O)COC(=O)c1cncc(Br)c1)C1CCS(=O)(=O)C1 (stereo not given)	none
C=CCN1C(=O)c2cccc3c(N4CCCCC4)ccc(c23)C1=O	USP1 inh inconclusive, TRPML1 ag 55
O=C(Nc1nc2ccc(S(=O)(=O)N3CCCC3)cc2s1)c1cccc(F)c1	none (no result: TRPV1 agonist, TRPV1 PAM)
Cc1cccc(N2CCN(C(=O)N3CCOCC3)CC2)c1C	none
O=c1cc(-c2ccccc2Cl)oc2c(NS(=O)(=O)c3cc(Cl)cc(Cl)c3O)ccc(O)c12	USP1 inh 25.1µM
CC(C)NC(=O)c1cc(C2CCCCN2S(=O)(=O)c2cccc3cccnc23)on1 (stereo not given)	none (no result: TRPV1 agonist, USP1 inh, TRPML1 blocker, TRPV1 PAM)
CCOC(=O)C1CCCN(C(=O)c2ccc(Cl)c(S(=O)(=O)N3CCc4ccccc43)c2)C1 (stereo not given)	none (no result: TRPV1 agonist, TRPV1 PAM)
Cc1nc(SCC(=O)CC(=O)OC(C)C)c(C#N)c(C)c1C	TRPML1 ag 71.2
Cc1cccc(N2CCN(C(=O)N3CCCCC3)CC2)c1C	TRPV1 agonist 82.0
